The values below come from PubChem BioAssay (NCATS).

Molecules are shown by their SMILES. “And” between values parts separate entries of the source, which are not always exact repeats. Equal values may be shown once. Records with an inconclusive call do not appear. A number with no mark means an inactive call. The source made the active and inactive calls. The call rests on the fitted dose curve; in most records, active means well fitted inhibition curve with a large enough effect; inconclusive means small, poorly fitted or top-dose-only effect; inactive means no such curve, though single readings can be large or run the other way.

The test system of the first assay is Zika virus NS2B-NS3 protease (unlinked complex). Description: Primary screen GU Rhodamine qHTS for Zika virus inhibitors: Unlinked NS2B-NS3 protease assay (AID 1347159). Further: on the % scale 0 is the no-effect control and ±100 the full control effect; nearly all actives have a fitted effect of over 60% in size. The settings on record: Recombinant ZIKV NS2B-NS3 protease, Rhodamine110 substrate fluorescence; series mostly up to 107 µM; activity change, negative = inhibition: at the top concentration. A digest of the protocol: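 Enzyme 25 nM in Tris-HCl pH 8.0 + 0.01% Tween 20; compounds up to 114 microM, 15 min RT dark; + Rhod110 substrate 1.5 microM; read t0 and 15 min; delta fluorescence → % inhibition → 4-parameter Hill fit.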
On the technique in general: qHTS replaces the single test concentration by a dilution series.
Regarding `Cc1[nH]nc2ccc(-c3cncc(OC[C@@H](N)Cc4c[nH]c5ccccc45)c3)cc12`, the “activity change, negative = inhibition” value is 123%.
`O=C(N[C@H]1CN2CCC1CC2)c1ccc(Cl)cc1`: the “activity change, negative = inhibition” value was -1.49%.
Same read-out and setting: the same measure for `Cc1ccccc1-n1c(Cn2cnc3c(N)ncnc32)nc2cccc(C)c2c1=O`: 14.9%.

The next assay concerns Zika virus NS2B-NS3 protease (linked construct). Description: Primary screen NINDS Rhodamine qHTS for Zika virus inhibitors (AID 1347160). Further: on the % scale 0 is the no-effect control and ±100 the full control effect; nearly all actives have a fitted effect of over 55% in size. The settings on record: purified NS2B-NS3 protease, Rhodamine110 substrate fluorescence; series mostly up to 57.1 µM; activity change, negative = inhibition: at the top concentration. Summed up: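 Enzyme (25 nM, linked NS2B-NS3) was preincubated 15 min with compound in 10 mM Tris-HCl pH 8.0, 0.01% Tween 20. Rhodamine110 substrate (1.5 microM) was then added and fluorescence read at start and after 15 min.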
`Cc1[nH]nc2ccc(-c3cncc(OC[C@@H](N)Cc4c[nH]c5ccccc45)c3)cc12`: the “activity change, negative = inhibition” value is 180%.
For the compound `O=C(N[C@H]1CN2CCC1CC2)c1ccc(Cl)cc1`, the “activity change, negative = inhibition” value is 10.2%.
Regarding `O=c1[nH]c2ccc(Cl)cc2c(N[C@@H]2CN3CCC2CC3)c1-c1nc2ccccc2[nH]1`, the “activity change, negative = inhibition” value was 8.75%.
On the same count and under the same terms, the same measure for `Cc1ccccc1-n1c(Cn2cnc3c(N)ncnc32)nc2cccc(C)c2c1=O`: 26.3%.

Test system in the next assay: not listed separately
The assay is described as follows: Confirmatory screen NINDS Rhodamine qHTS for Zika virus inhibitors (AID 1347161). Further: nearly all actives have a fitted effect of over 60% in size. Further: potency means the concentration at half of the fitted maximal effect.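 On activity change, negative = inhibition: purified Zika NS2B-NS3 protease with linked NS2B cofactor domain and Rhodamine110 peptide substrate; plate controls were no-inhibitor control for no effect and no-enzyme control for full effect.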 The note with it: purified enzyme assay, Rhodamine110 substrate fluorescence, 15 min; series mostly up to 228 µM; activity change, negative = inhibition: at the top concentration. A digest of the protocol:
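Single-chain NS2B-NS3 protease, 25 nM, pH 8.0; compounds preincubated 15 min. Activity: Rhodamine110 release from 1.5 microM substrate over 15 min, room temperature, data fitted to 4-parameter Hill.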
`O=C1C(I)=CC(=C(c2cc(I)c(O)c(I)c2)c2ccccc2C(=O)O)C=C1I`: the Potency is 2.51 µM (active).
In the case of `O=[N+]([O-])c1c(Cl)c(Cl)cc(Cl)c1Cl`, the “activity change, negative = inhibition” value was -1.3%.
With `CC1=C(O)C(=O)C=C2C1=CC=C1[C@@]2(C)CC[C@@]2(C)[C@@H]3C[C@](C)(C(=O)O)CC[C@]3(C)CC[C@]12C`, the Potency was 5.53 µM (active) and 2.77 µM (active).
